Inconclusive results are not listed. Active and inactive are the calls of the source. Calls follow the shape of the dose curve; as a rule, active = well fitted curve in the direction sought with a large enough effect in the repeat runs; inconclusive = weak or mixed curves; inactive = no such curve, though single readings can be large; an effect the other way counts as inactive or inconclusive.
Key:
[1] = qHTS RealTime-Glo MT Cell Viability Assay in HepG2 cells - 24 hour (AID 1224867); also: nearly all actives have a fitted effect of over 50% in size
In short: (§1)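 Compound treatment began 5 h after plating HepG2 cells (600/well) with NanoLuc luciferase and prosubstrate. Plates stayed at 37 C for 40 h; luminescence was captured at six time points, 0 h through 40 h.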

[2] = qHTS RealTime-Glo MT Cell Viability Assay in HEK293 cells - 32 hour (AID 1224868); also: top concentration of the series differs between compounds; nearly all actives have a fitted effect of over 50% in size
In short: (§2)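 Quantitative high-throughput screen of the Tox21 10K library in HEK293: cells and RealTime-Glo reagents plated together, compound added at 5 h, luminescence monitored through 40 h at 37 C.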

[3] = A CellTox Green Cytotoxicity Assay to monitor cytotoxicity in HEK293 cells - 0 hour (AID 1224869); also: nearly all actives have a fitted effect of over 50% in size
In short: (§3)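 Cytotoxicity was tracked continuously in HEK293 cells by a DNA-binding dye excluded from viable cells. Compounds were transferred in DMSO 5 h after seeding; fluorescence was recorded at intervals up to 40 h.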

[4] = qHTS RealTime-Glo MT Cell Viability Assay in HEK293 cells - 16 hour (AID 1224872); also: top concentration of the series differs between compounds; nearly all actives have a fitted effect of over 50% in size
In short: as §2

[5] = qHTS RealTime-Glo MT Cell Viability Assay in HepG2 cells - 8 hour (AID 1224873); also: nearly all actives have a fitted effect of over 55% in size
In short: (§4)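 HepG2 cells mixed with RealTime-Glo MT reagents (NanoLuc plus cell-permeant prosubstrate) were seeded at 600 cells/well, incubated 5 h at 37 C/5% CO2, then pinned with compounds in DMSO; nonlytic luminescence tracked viability during 40 h treatment.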

[6] = qHTS RealTime-Glo MT Cell Viability Assay in HEK293 cells - 40 hour (AID 1224874); details: RealTime-Glo luminescence; max response: hits give low values; also: nearly all actives have a fitted effect of over 50% in size
In short: (§5)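 Nonlytic bioluminescent viability monitoring. HEK293 at 600 cells/well with reagent; 5 h settle; compound transfer by pintool; plates held at 37 C and read at set time points.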

[7] = A CellTox Green Cytotoxicity Assay to monitor cytotoxicity in HEK293 cells - 24 hour (AID 1224875); also: series mostly up to about 77 µM; nearly all actives have a fitted effect of over 45% in size
In short: as §3

[8] = A CellTox Green Cytotoxicity Assay to monitor cytotoxicity in HepG2 cells - 16 hour (AID 1224876); also: nearly all actives have a fitted effect of over 45% in size
In short: (§6)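 Real-time, homogeneous cytotoxicity readout: dead-cell DNA staining by CellTox Green in HepG2 monolayers, fluorescence measured at timed intervals up to 40 h of continuous compound exposure.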

[9] = qHTS RealTime-Glo MT Cell Viability Assay in HepG2 cells - 32 hour (AID 1224877); also: nearly all actives have a fitted effect of over 55% in size
In short: as §1

[10] = A CellTox Green Cytotoxicity Assay to monitor cytotoxicity in HepG2 cells - 24 hour (AID 1224878); also: nearly all actives have a fitted effect of over 45% in size
In short: as §6

[11] = A CellTox Green Cytotoxicity Assay to monitor cytotoxicity in HepG2 cells - 40 hour (AID 1224879); also: nearly all actives have a fitted effect of over 40% in size
In short: as §6

[12] = qHTS RealTime-Glo MT Cell Viability Assay in HEK293 cells - 0 hour (AID 1224880); also: top concentration of the series differs between compounds; nearly all actives have a fitted effect of over 45% in size
In short: as §5

[13] = A CellTox Green Cytotoxicity Assay to monitor cytotoxicity in HEK293 cells - 32 hour (AID 1224881); also: nearly all actives have a fitted effect of over 40% in size
In short: as §3

[14] = A CellTox Green Cytotoxicity Assay to monitor cytotoxicity in HepG2 cells - 0 hour (AID 1224882); also: nearly all actives have a fitted effect of over 35% in size
In short: as §6

[15] = A CellTox Green Cytotoxicity Assay to monitor cytotoxicity in HepG2 cells - 32 hour (AID 1224883); also: nearly all actives have a fitted effect of over 50% in size
In short: as §6

[16] = A CellTox Green Cytotoxicity Assay to monitor cytotoxicity in HEK293 cells - 8 hour (AID 1224884); also: nearly all actives have a fitted effect of over 35% in size
In short: as §3

[17] = qHTS RealTime-Glo MT Cell Viability Assay in HepG2 cells - 16 hour (AID 1224885); also: nearly all actives have a fitted effect of over 50% in size
In short: as §1

[18] = A CellTox Green Cytotoxicity Assay to monitor cytotoxicity in HEK293 cells - 40 hour (AID 1224871); also: nearly all actives have a fitted effect of over 45% in size
In short: as §3

[19] = qHTS RealTime-Glo MT Cell Viability Assay in HepG2 cells - 40 hour (AID 1224870); also: nearly all actives have a fitted effect of over 50% in size
In short: as §4
% is scaled to controls: 0 for no effect and ±100 for the full control effect.

N[C@@H](Cc1ccc(O)cc1)C(=O)O
inactive: activity change, negative = cytotoxicity [1] -0.685% [at 6.97 µM] | activity change, negative = cytotoxic [2] -0.171% [at 6.97 µM] | cytotoxicity [3] 1.14% [at 6.97 µM] | activity change, negative = cytotoxicity [4] 0.747% [at 6.97 µM] | viability change, negative = cytotoxic [5] 0.728% [at 6.97 µM] | max response [6] -1.3% | activity change [7] 2.02% [at 6.97 µM, hits give high values] | cytotoxicity increase [8] -12.3% [at 6.97 µM] | activity change, negative = cytotoxic [9] -0.0666% [at 6.97 µM] | cytotoxicity [10] -12.9% [at 6.97 µM] | cytotoxicity increase [11] -8.31% [at 6.97 µM] | activity change, negative = cytotoxicity [12] 4.85% [at 6.97 µM] | cytotoxicity increase [13] 4.36% [at 6.97 µM] | cytotoxicity [14] 1.32% [at 6.97 µM] | cytotoxicity increase [15] -9.11% [at 6.97 µM] | cytotoxicity increase [16] -1.4% [at 6.97 µM] | activity change, negative = cytotoxic [17] 0.618% [at 6.97 µM]

CCC(C)OC(C)CC (centres undefined)
inactive: outcome [1] | Potency [2] | Potency [3] | Potency [4] | outcome [5] | max response [6] -6.97% | Potency [7] | Potency [8] | outcome [9] | Potency [10] | Potency [11] | Potency [12] | Potency [13] | Potency [14] | Potency [15] | Potency [16] | outcome [17]

Cc1ccccc1C(N)=O
inactive: outcome [1] | Potency [2] | Potency [3] | Potency [18] | Potency [4] | outcome [5] | max response [6] 3% | Potency [7] | Potency [8] | outcome [9] | Potency [10] | Potency [11] | Potency [12] | Potency [13] | Potency [14] | Potency [15] | Potency [16] | outcome [17]

C=CC(=O)CCCCC
inactive: outcome [1] | Potency [2] | Potency [3] | outcome [19] | Potency [4] | max response [6] -1.98% | Potency [7] | Potency [8] | outcome [9] | Potency [10] | Potency [11] | Potency [12] | Potency [13] | Potency [14] | Potency [15] | Potency [16] | outcome [17]

— PubChem BioAssay (Tox21)
